Holding throughout (assay): NCI-60 one-dose screen, 48 h (100 = growth as untreated, 0 = no growth, -100 = all killed)
Common to all, as to conditions: 10 µM

Experiment [1] relates to SK-MEL-2 melanoma.
For experiment [2], the system named is EKVX NSCLC.
In experiment [3] the test system is SN12C renal.
The test system of experiment [4] is UO-31 renal.
For experiment [5], the system named is TK-10 renal.
Experiment [6] concerns ACHN renal.
The subject of experiment [7] is CAKI-1 renal.
Experiment [8] deals with A498 renal.
Experiment [9] deals with MOLT-4 leukemia.
Experiment [10] has as its system SR leukemia.
Experiment [11] concerns RPMI-8226 leukemia.
Experiment [12] concerns OVCAR-8 ovarian.
Experiment [13] concerns OVCAR-5 ovarian.
For experiment [14], the system named is OVCAR-4 ovarian.
The subject of experiment [15] is SK-OV-3 ovarian.
Experiment [16] has as its system IGROV1 ovarian.
In experiment [17] the test system is OVCAR-3 ovarian.
Experiment [18] deals with HS 578T breast.
Experiment [19] concerns NCI/ADR-RES ovarian.
Experiment [20] relates to CCRF-CEM leukemia.

Growth data for eight compounds are collected here from PubChem BioAssay (NCI).

About 83,000 compounds went through this panel and 20% of them were active in at least one assay; those are over-represented in the sample as a whole.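 96-well plates, one dose, 48 hours. Percent growth reported; active if below 10.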 A number with no mark means an inactive call. Activity calls are given as the source filed them.

In the case of `COc1cc(-c2csc(NC(=O)Nc3ccc(Cl)c(C(F)(F)F)c3)n2)cc(OC)c1OC`, the growth in [1] was -14.3% (active); in experiment [2], 2.12% (active); in [3], -11.3% (active); in experiment [4], -1.04% (active); in experiment [5], -4.34% (active); in experiment [6], -8.21% (active). The growth was 6.78% (active) in [7]; -15.7% (active) in experiment [8]; 2.65% (active) in experiment [9]; 0.909% (active) in experiment [10]; -7.41% (active) in experiment [11]; 4.2% (active) in experiment [12]. Moreover, the growth in experiment [13] was 18.4%; in experiment [14], -1.69% (active); in experiment [15] it was 2.04% (active); in experiment [16] it was 25.2%; in experiment [17], -19% (active); in [18], 16.8%. For the same compound, the growth in [19] is -8.03% (active).
As for `C=CCn1c(SCC(=O)Nc2ccc(C(=O)/C=C/c3cc(OC)c(OC)c(OC)c3)cc2)nnc1-c1cc(-c2ccc(Cl)cc2)nc2ccccc12`, the growth is 103% in [1]; 86.4% in experiment [2]; 86.8% in experiment [3]; 57.1% in [4]; 113% in experiment [5]; 86.1% in experiment [6]. For the same compound, the growth was 67.2% in experiment [7]; 80.6% in [8]; 52.6% in experiment [9]; 62% in experiment [10]; -16.3% (active) in experiment [11]; 52.1% in experiment [12]. For the same compound, the growth is 97.6% in [13]; 87.9% in experiment [14]; 87.1% in experiment [15]; 88.4% in experiment [16]; 97.3% in experiment [17]; 83.7% in experiment [18]. Further, the growth in experiment [19] was 75.6%.
In the case of `C#CCOc1c(OC)cc(C(=O)/C(C)=C/c2cccc(N=[N+]=[N-])c2)cc1OC`, the growth is 27.5% in experiment [1]; 46% in experiment [2]; 41.8% in experiment [3]; 50.9% in experiment [4]; 60.8% in experiment [5]; 32.4% in experiment [6]. Moreover, the growth was 42.9% in [7]; 23.4% in experiment [8]; 21.8% in experiment [9]; 28.7% in experiment [10]; 43.7% in [11]; 28.6% in [12]. Moreover, the growth is 42.9% in experiment [13]; 55.9% in [14]; 32.1% in experiment [15]; 33.2% in [16]; -0.611% (active) in [17]; 46% in [18]. For the same compound, the growth in experiment [19] is 13.6%.
Take `COc1cc2ncnc(NC3CCC(O)CC3)c2cc1OC` (configuration not stated): the growth is 97.1% in experiment [1]; 80.8% in experiment [2]; 106% in experiment [3]; 76.2% in [4]; 90% in experiment [5]; 94.9% in experiment [6]. In addition, the growth in [7] was 88.5%; in experiment [8], 93.7%; in [9], 62.8%; in experiment [10], 77.4%; in experiment [11], 104%; in experiment [12], 97.4%. For the same compound, the growth is 92.1% in experiment [13]; 103% in experiment [14]; 109% in experiment [15]; 97.1% in experiment [16]; 111% in experiment [17]; 95.5% in experiment [18]. The growth in experiment [19] was 100%.
In the case of `CNC(=O)c1cn2c3c(c(N4CCN(C)CC4)c(F)cc3c1=O)OC[C@@H]2C`, the growth in experiment [1] is 95.4%; in [2] it was 93.5%; in experiment [3] it was 104%; in experiment [4] it was 92.3%; in [5], 90.6%; in experiment [6], 111%. The growth in experiment [7] was 94.7%; in experiment [8], 92.8%; in [9], 101%; in [10], 90.6%; in experiment [11] it was 96.3%; in experiment [12] it was 106%. Also, the growth was 105% in experiment [13]; 94.1% in experiment [14]; 102% in [15]; 111% in [16]; 107% in [17]; 101% in experiment [18]. In addition, in [19], the growth is 102%.
As to `CCCC1(CN2c3ccccc3Sc3ccc(Cl)cc32)CCN(CC)C1` (configuration not stated), the growth was -3.45% (active) in experiment [1]; -12.8% (active) in [2]; 23.1% in [3]; -1.01% (active) in experiment [4]; -56.6% (active) in experiment [5]; 0.109% (active) in experiment [6]. The growth in [7] is -14.2% (active); in experiment [8], 8.05% (active); in [9], -27.9% (active); in experiment [10], -50.1% (active); in [11], -43.2% (active); in [12] it was -41.2% (active). Moreover, the growth in [13] was 8.89% (active); in [14], 28.3%; in [15], 21.7%; in experiment [16], -42.7% (active); in experiment [17] it was 2.48% (active); in experiment [18], -22.8% (active). In addition, the growth in experiment [19] is 31.4%.
Take `N#Cc1c(-c2ccc(Cl)cc2)csc1NC(=O)Nc1ccc(Cl)c(C(F)(F)F)c1`: the growth in experiment [1] was 5.43% (active); in experiment [2] it was 11.9%; in [3], 14.4%; in experiment [4], 28.2%; in experiment [5] it was 10.3%; in [6] it was 3.38% (active). Also, the growth is 13.5% in experiment [7]; 35.6% in experiment [8]; 1.45% (active) in [9]; -15.1% (active) in [10]; 1.61% (active) in [11]; 23% in experiment [12]. Also, the growth in experiment [13] is 60.2%; in [14], -26.4% (active); in experiment [15] it was 19.9%; in experiment [16] it was 22.1%; in experiment [17], -19.7% (active); in [18], 29.6%. Further, the growth in [19] was 8.74% (active).
In the case of `OC(CNc1ccnc2cc(Cl)ccc12)CNC1CCCCC1` (configuration not stated), the growth was 91.8% in experiment [1]; 88.1% in [2]; 85.9% in experiment [3]; 61.2% in experiment [4]; 96.1% in [5]; 81.8% in experiment [6]. Further, the growth in [7] was 71.2%; in [8], 59.6%; in experiment [20] it was 80.5%; in experiment [10], 23.1%; in [11] it was 65%; in [12], 87.9%. The growth in [13] was 87.4%; in experiment [14], 76%; in [15] it was 85.1%; in [16], 103%; in [17] it was 89.4%; in experiment [18] it was 83.8%. In [19], the growth was 90.7%.
